For eleven molecules, outcome and Potency results are on record in PubChem BioAssay (NCATS).

SMILES strings stand for the structures. Several values for one entry are separate records, joined by “and”; a condition that tells them apart may be missing. Equal entries are not always repeated. A number with no mark means an inactive call. Inconclusive results are not listed. Activity calls are given as the source filed them. Unless noted, calls come from the whole dose curve; as a rule, active = well fitted curve in the direction sought with a large enough effect; inconclusive = small, poorly fitted or top-dose-only effect, or another doubt; inactive = no such curve, though single readings can be large; an effect the other way counts as inactive or inconclusive.

Assay [1] in a line: Cellular Toxicity (caspase-3) NIH 3T3 (AID 666).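 Note: caspase signal read after 16 h compound exposure.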 The essentials:
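Luminescence from aminoluciferin released by caspase-3/7 cleavage of a peptide substrate served as read-out. Mouse fibroblast NIH 3T3 cells were exposed to compounds over a concentration range for 16 hours, and AC50 values came from standard Hill modelling.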

Assay [2] in a line: Cellular Toxicity (caspase-3) Renal Proximal Tubule (AID 667).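 Note: cells exposed to compound for 16 hours at 37 °C before detection.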 A digest of the protocol:
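Freshly isolated primary rat kidney proximal tubule cells, 1000/well, treated 16 hr at 37 °C, then Caspase-Glo 3/7 luminescence after 1 hr. Normalized to DMSO and 10 uM staurosporine; AC50 from Hill fit.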

Assay [3] deals with Cytochrome P450 3A4 (Homo sapiens) (UniProt P08684). As to the kind of experiment: qHTS Assay for Inhibitors and Substrates of Cytochrome P450 3A4 (AID 884). Note: series mostly up to about 57 µM; nearly all actives have a fitted effect of over 50% in size. A digest of the protocol:
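20 nM human CYP3A4 with 25 uM Luciferin-PPXE (at KM) in 200 mM KPO4, preincubated 10 min with compound; NADPH regeneration started a 60 min RT reaction. Luciferin detected by luminescence, normalized to 57 uM ketoconazole as full inhibition.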
(Quantitative high-throughput screening tests each substance at several concentrations.)

Assay [4] can be described thus: Cell Viability - LYMP2-001 (AID 921). Note: series mostly up to about 92 µM; nearly all actives have a fitted effect of over 70% in size. The essentials: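 Human lymphoblastoid LYMP2-001 cells, 2500 per well, in complete medium, treated 24 h at 37 C. Viability from cellular ATP by CellTiter-Glo luminescence; AC50 from Hill-equation fits of qHTS concentration-response.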
A short description of assay [5]: MultiTox-Fluor Cytotoxicity Assay - LYMP1-001 - Dead Cells (AID 946). The essentials:
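AC50 from Hill fit of concentration-response; data normalized to DMSO (basal) and 15 uM tetraoctylammonium bromide (100%). LYMP1-001 lymphoblastoid cells, 2500/well, 16 hr compound at 37 C; dead-cell protease fluorescence, Ex/Em 485/520.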

A short description of assay [6]: MultiTox-Fluor Cytotoxicity Assay - LYMP1-001 - Live Cells (AID 947).
In assay [7] the target is Guanine nucleotide-binding protein G(i) subunit alpha-1 (Homo sapiens) (UniProt P63096). As to the kind of experiment: qHTS Assay for Inhibitors of RGS12 GoLoco Motif Activity (Green Fluorophore) (AID 879).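 Note: negative values mean loss of peptide binding seen as reduced polarization.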 A digest of the protocol:
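Fluorescence polarization assay: 50 nM Gαi1 with 10 nM FITC-labeled RGS12 GoLoco peptide in 10 mM Tris pH 7.5, 150 mM NaCl, 0.1 mM GDP, 0.05% NP40, 10 min at room temperature with compound.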

The nature of assay [8]: qHTS Assay for Identification of Small Molecule Antagonists for NFkB Signaling Pathway (AID 895; active = well fitted inhibition curve with a large enough effect in the signal ratio, with a control signal flat, not every such curve was filed as active; the % refers to the signal ratio; note: potency is the fitted concentration of half-maximal effect). The essentials:
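Beta-lactamase reporter read-out (460 and 530 nm emission ratio, 405 nm excitation, 2 hrs substrate loading RT) after 5 hr stimulation with 10 pM TNF alpha in compound-treated NFkB-bla ME-180 cells in low-serum medium.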

The nature of assay [9]: Confirmation and Secondary Assay for Modulators of Hemoglobin Beta Chain Splicing at IVS2 654 locus (AID 910).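 Note: HeLa cells stably carrying EGFP split by mutant beta-globin IVS2-654 intron; per-well total GFP intensity by laser scanning cytometry after 2-day treatment.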 A digest of the protocol: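 Readout: per-well total peak green fluorescence (488 nm ex, 500–520 nm em) from objects 5–250 µm, reflecting correct splicing of an EGFP-654 reporter. Compounds were applied for 2 days at 37 °C to overnight-plated HeLa EGFP-654 cells; controls were DMSO and 500 nM IVS2-654 PNA.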

The nature of assay [10]: qHTS Assay for Identification of Small Molecule Agonists for Thrombopoietin (TPO) Signaling Pathway (AID 917). A digest of the protocol:
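Murine Ba/F3 cells expressing human TPO receptor and GPIIb-promoter luciferase, IL-3-starved overnight, given compound plus TPO at 26 pM (EC50). After 24 h at 37 C, 5% CO2, luminescence read.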

Assay [11] is described as follows: Confirmation and Secondary Assay for Modulators of Hemoglobin Beta Chain Splicing at IVS2 705 locus (AID 930).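 Note: HeLa cells stably expressing the EGFP-705 splicing reporter; series mostly up to about 46 µM.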 A digest of the protocol: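 HeLa cells stably carrying EGFP interrupted by mutant beta-globin IVS2-705 intron (CMV-driven) were seeded at 500 cells/well, treated next day with compound for 2 days at 37C; corrected splicing restores EGFP, read as total peak GFP intensity per well.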

Assay [12] has as its target Muscarinic acetylcholine receptor M1 (Rattus norvegicus) (UniProt P08482). The assay can be described thus: qHTS Assay for Antagonists of Acetylcholine Muscarinic M1 Receptor: Measurement of IP-One Response (AID 944). Note: nearly all actives have a fitted effect of over 75% in size. The essentials: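 M1-CHO (rat), 2000 cells/well, overnight recovery; cpd 10 min; carbachol EC80 (200 nM), 30 min, HEPES buffer + 50 mM LiCl pH 7.4; IP-One HTRF, Ex 337, Em 620/665 nm.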

Assay [13] has as its target Pyruvate kinase (Leishmania mexicana) (UniProt Q27686). As to the kind of experiment: qHTS Validation Assay for Inhibitors of Leishmania Mexicana Pyruvate Kinase (AID 945). A digest of the protocol: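 LmPYK E451W 0.2 nM; 0.5 mM PEP, 0.1 mM ADP, 7 mM MgCl2, 50 mM KCl, imidazole pH 7.2, 0.01% Tween 20, 0.05% BSA; 1 h RT; PKLight luminescence; DMSO-normalized.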
Assay [14] concerns the target Pyruvate kinase PKM (Homo sapiens) (UniProt P14618). As to the kind of experiment: qHTS Assay for Activators of Human Muscle Pyruvate Kinase (AID 954; active = well fitted curve in the direction sought with a large enough effect, not every such curve was filed as active). A digest of the protocol: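 Luminescence from a luciferase ATP-detection/stop reagent reported PKM2 activity. Reactions contained 0.1 nM purified human enzyme, 0.5 mM PEP, 0.1 mM ADP and 7 mM MgCl2 at pH 7.2, run 1 h at RT.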

The target of assay [15] is Cytochrome P450 2C9 (Homo sapiens) (UniProt P11712). As to the kind of experiment: qHTS Assay for Inhibitors and Substrates of Cytochrome P450 2C9 (AID 883). Note: nearly all actives have a fitted effect of over 60% in size. A digest of the protocol:
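Turnover of Luciferin-H (100uM, KM) by 10nM human CYP2C9 was measured over 60 min at 37C with NADPH regeneration; inhibitors and some substrates reduce luminescence. Data normalized to sulphaphenazole 57uM.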

For assay [16], the target named is Cytochrome P450 2D6 (Homo sapiens) (UniProt P10635). As to the kind of experiment: qHTS Assay for Inhibitors and Substrates of Cytochrome P450 2D6 (AID 891). Note: nearly all actives have a fitted effect of over 60% in size. Note: potency is the fitted concentration of half-maximal effect. The essentials: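 Human CYP2D6 (5 nM) with 30 uM Luciferin-ME EGE (at Km) in 100 mM KPO4, compound preincubated 10 min, then NADPH regeneration system for 60 min at room temperature. Luciferin read by luminescence; normalized to 1.43 uM quinidine.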

Assay [17] addresses Cytochrome P450 2C19 (Homo sapiens) (UniProt P33261). As to the kind of experiment: qHTS Assay for Inhibitors and Substrates of Cytochrome P450 2C19 (AID 899). Note: nearly all actives have a fitted effect of over 60% in size. Note: potency is the fitted concentration of half-maximal effect. A digest of the protocol:
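Reactions contain 5nM enzyme, 10uM Luciferin-H EGE (KM) and 50mM KPO4; compound preincubates 10 min at 37C, NADPH regeneration starts turnover for 60 min. Luminescence after detection reagent gives activity.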

Assay [18] deals with Cytochrome P450 3A4 (Homo sapiens) (UniProt P08684). The assay can be described thus: qHTS Assay for Activators of Cytochrome P450 3A4 (AID 885). Note: nearly all actives have a fitted effect of over 65% in size. A digest of the protocol: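 20nM CYP3A4 + 25uM Luciferin-PPXE (=KM), 200mM KPO4; cpd 10 min RT; NADPH regen, 60 min RT; stop w/ detection buffer, 20 min; luminescence. Normalized to 57 uM ketoconazole.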
In assay [19] the target is Muscarinic acetylcholine receptor M1 (Rattus norvegicus) (UniProt P08482). The assay can be described thus: qHTS Assay for Antagonists of Acetylcholine Muscarinic M1 Receptor: Kinetic Measurement of Intracellular Calcium Response (AID 943).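 Note: Fluo-4 calcium signal as peak divided by basal fluorescence over 4 min; series mostly up to about 35 µM; nearly all actives have a fitted effect of over 75% in size.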 The essentials: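 Rat M1-CHO cells, 2000/well, overnight → Fluo-4 no-wash dye with probenecid, 1 h 37C → compound 10 min, room temp → basal read 6 s → carbachol EC80 (100 nM) → 4 min kinetic read; peak/basal.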
Sequence of Muscarinic acetylcholine receptor M1 (Rattus norvegicus) (P08482 whole entry, looked up): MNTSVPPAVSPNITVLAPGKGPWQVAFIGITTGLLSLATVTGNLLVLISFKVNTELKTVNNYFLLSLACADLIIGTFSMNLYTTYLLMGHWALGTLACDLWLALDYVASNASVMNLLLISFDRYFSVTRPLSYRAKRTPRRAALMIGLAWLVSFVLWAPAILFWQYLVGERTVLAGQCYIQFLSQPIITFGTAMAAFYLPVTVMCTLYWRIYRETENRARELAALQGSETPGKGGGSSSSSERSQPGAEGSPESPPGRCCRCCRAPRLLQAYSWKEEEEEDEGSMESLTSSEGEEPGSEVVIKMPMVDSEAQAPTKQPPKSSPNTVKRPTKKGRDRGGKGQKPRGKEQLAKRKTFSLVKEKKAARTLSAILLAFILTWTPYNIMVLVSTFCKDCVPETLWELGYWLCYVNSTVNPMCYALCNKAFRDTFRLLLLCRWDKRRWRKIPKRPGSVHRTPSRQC

Sequence of Guanine nucleotide-binding protein G(i) subunit alpha-1 (Homo sapiens) (P63096 whole entry, looked up): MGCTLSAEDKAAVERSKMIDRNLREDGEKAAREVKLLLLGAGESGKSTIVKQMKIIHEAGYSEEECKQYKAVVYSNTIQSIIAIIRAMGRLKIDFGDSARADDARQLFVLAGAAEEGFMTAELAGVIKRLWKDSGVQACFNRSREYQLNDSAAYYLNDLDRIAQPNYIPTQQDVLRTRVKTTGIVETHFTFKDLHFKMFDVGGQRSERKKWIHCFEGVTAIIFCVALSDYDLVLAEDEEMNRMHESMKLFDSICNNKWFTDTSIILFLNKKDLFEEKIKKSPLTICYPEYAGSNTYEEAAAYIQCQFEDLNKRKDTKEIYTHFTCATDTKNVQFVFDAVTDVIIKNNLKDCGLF
Sequence of Cytochrome P450 3A4 (Homo sapiens) (P08684 whole entry, looked up): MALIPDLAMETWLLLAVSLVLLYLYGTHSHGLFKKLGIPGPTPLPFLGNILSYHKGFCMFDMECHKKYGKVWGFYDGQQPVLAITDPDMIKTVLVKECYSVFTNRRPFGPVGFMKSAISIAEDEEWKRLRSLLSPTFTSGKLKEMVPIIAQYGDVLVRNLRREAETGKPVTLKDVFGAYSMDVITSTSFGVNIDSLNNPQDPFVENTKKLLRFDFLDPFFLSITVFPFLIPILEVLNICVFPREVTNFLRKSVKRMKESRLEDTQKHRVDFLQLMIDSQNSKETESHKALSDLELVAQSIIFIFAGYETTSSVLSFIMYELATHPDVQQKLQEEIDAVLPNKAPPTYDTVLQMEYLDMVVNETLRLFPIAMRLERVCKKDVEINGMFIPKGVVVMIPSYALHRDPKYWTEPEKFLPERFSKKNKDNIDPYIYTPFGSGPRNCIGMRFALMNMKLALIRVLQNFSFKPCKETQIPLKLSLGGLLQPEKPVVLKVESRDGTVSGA
Sequence of Pyruvate kinase PKM (Homo sapiens) (P14618 whole entry, looked up): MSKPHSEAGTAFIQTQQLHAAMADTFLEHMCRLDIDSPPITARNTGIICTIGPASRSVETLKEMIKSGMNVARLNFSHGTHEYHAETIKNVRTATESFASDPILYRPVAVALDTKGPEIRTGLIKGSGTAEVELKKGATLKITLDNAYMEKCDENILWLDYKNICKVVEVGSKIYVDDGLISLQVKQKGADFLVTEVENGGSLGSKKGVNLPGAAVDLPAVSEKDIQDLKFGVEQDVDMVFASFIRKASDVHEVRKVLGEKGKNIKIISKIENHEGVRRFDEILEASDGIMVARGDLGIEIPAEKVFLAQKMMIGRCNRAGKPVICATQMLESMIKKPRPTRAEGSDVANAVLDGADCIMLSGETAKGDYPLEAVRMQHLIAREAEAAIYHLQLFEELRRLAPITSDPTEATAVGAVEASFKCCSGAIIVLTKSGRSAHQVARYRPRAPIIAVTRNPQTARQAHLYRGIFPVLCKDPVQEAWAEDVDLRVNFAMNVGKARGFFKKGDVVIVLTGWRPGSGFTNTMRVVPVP
Sequence of Pyruvate kinase (Leishmania mexicana) (Q27686 2-499 E452W): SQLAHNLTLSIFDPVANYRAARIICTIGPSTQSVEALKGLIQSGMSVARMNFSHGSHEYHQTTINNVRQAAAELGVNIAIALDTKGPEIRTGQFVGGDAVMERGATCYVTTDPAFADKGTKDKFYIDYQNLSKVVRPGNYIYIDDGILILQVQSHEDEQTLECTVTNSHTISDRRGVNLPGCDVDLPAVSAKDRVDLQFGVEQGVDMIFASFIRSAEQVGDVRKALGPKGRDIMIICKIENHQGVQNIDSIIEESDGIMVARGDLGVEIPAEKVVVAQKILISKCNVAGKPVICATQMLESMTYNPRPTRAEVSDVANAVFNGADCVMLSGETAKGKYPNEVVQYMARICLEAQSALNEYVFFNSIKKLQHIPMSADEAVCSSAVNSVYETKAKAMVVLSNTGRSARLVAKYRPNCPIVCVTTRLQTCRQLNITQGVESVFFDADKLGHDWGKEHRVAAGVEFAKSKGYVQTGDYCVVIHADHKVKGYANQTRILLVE
Sequence of Cytochrome P450 2C19 (Homo sapiens) (P33261 whole entry, looked up): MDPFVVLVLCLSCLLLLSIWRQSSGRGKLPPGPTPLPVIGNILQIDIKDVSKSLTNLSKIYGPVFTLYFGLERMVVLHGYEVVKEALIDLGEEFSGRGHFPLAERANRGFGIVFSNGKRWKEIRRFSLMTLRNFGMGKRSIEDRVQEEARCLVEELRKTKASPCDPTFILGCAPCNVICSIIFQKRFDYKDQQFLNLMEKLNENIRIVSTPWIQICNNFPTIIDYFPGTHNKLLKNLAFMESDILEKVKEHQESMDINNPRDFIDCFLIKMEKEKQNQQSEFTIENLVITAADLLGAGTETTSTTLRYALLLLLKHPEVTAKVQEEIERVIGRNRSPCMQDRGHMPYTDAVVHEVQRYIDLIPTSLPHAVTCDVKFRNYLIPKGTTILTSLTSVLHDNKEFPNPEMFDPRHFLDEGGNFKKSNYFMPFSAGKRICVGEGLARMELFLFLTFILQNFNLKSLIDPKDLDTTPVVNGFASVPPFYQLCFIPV
Sequence of Cytochrome P450 2D6 (Homo sapiens) (P10635 whole entry, looked up): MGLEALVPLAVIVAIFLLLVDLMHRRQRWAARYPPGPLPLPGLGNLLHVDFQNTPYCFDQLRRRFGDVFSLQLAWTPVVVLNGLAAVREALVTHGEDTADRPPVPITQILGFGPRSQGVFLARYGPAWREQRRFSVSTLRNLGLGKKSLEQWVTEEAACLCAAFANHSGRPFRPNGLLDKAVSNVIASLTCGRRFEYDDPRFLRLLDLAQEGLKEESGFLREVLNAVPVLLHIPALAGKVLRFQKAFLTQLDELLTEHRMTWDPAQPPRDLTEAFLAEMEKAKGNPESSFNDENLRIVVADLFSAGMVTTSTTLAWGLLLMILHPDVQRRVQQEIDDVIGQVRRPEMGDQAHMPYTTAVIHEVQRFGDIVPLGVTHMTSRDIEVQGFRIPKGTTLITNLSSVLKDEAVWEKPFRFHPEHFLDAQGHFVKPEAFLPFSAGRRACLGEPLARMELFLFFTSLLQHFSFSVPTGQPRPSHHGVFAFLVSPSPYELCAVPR
Sequence of Cytochrome P450 2C9 (Homo sapiens) (P11712 whole entry, looked up): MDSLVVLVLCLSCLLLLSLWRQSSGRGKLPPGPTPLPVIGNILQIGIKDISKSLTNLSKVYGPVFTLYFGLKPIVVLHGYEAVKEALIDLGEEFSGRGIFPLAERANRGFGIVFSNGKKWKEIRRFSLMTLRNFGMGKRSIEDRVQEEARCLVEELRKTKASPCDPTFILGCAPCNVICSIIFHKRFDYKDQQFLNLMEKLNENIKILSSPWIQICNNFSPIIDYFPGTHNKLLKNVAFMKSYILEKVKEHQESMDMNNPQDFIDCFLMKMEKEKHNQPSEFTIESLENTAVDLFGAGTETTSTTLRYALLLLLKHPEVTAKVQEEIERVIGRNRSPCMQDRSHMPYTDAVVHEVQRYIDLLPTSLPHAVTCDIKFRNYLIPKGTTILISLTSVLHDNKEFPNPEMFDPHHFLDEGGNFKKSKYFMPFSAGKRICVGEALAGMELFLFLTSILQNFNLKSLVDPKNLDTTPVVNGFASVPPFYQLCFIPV

As to `COC(=O)C(c1ccccc1)C1CCCCN1` (centres undefined), the molecule was classed as inactive in [1], in assay [2], in assay [4], in [5] and in assay [6]. The Potency entry in assay [3] was “inactive”.
Take `CCCC(C)(COC(N)=O)COC(N)=O`: the outcome in assay [1], in assay [2], in assay [4], in assay [5] and in [6] was inactive. Moreover, the Potency entry in assay [3] was “inactive”.
Turning to `Nc1ccccc1`, the molecule was called inactive in assay [1], in assay [2], in [4], in [5] and in assay [6]. Further, in [3], the Potency result is “inactive”.
Regarding `CC(C)c1cccc(C(C)C)c1O`, the outcome in assay [1], in assay [2], in assay [7], in [9], in assay [10] and in assay [4] was inactive. For the same molecule, the outcome in assay [11], in [13], in assay [5], in [6] and in assay [14] was inactive. For the same molecule, the Potency entry in [8] and in assay [12] was “inactive” each time.
Turning to `O=C(O)CCCc1ccc(N(CCCl)CCCl)cc1`, the result in assay [1], in [2], in [7], in assay [15], in [9] and in assay [11] was inactive. The outcome in assay [13], in [5] and in [14] was inactive. The Potency entry in assay [3], in assay [16] and in [17] was “inactive” in each case. Also, the Potency in assay [8] is 8.91 µM (active).
For the molecule `O=C(CCCN1CCC2(CC1)C(=O)NCN2c1ccccc1)c1ccc(F)cc1`, the molecule was called inactive in assay [7], in [18], in assay [9], in assay [10], in [11] and in assay [19]. For the same molecule, the outcome in assay [13] and in assay [14] was inactive. In addition, the Potency is 2.51 µM (active) and 1.58 µM (active) in assay [16]; 6.31 µM (active) in [17]. Also, the Potency entry in assay [8] was “inactive”.
As to `Nc1ccccc1C(=O)O`, the outcome in assay [1], in assay [2], in assay [4], in assay [5] and in [6] was inactive. Besides, the Potency entry in assay [3] is “inactive”.
Regarding `C[C@]1(O)CC[C@H]2[C@@H]3CCC4=CC(=O)CC[C@]4(C)[C@@]3(F)[C@@H](O)C[C@@]21C`, the outcome in [1], in [2], in assay [4], in assay [5] and in assay [6] was inactive. The Potency entry in assay [3] is “inactive”.
Regarding `O=P1(N(CCCl)CCCl)NCCCO1` (centres undefined), the outcome in assay [1], in assay [2], in assay [7], in assay [15], in assay [9] and in assay [10] was inactive. The molecule was called inactive in [4], in assay [11], in assay [13], in assay [5], in [6] and in assay [14]. In addition, the Potency entry in [3], in [16] and in assay [17] was “inactive” each time.
As for `COc1cc(OC)c(OC)cc1C=O`, the call in assay [1], in assay [2], in [9], in assay [4], in [11] and in assay [5] was inactive. Moreover, in assay [3], the Potency result was “inactive”.
On to `CN1C[C@H](C(=O)N[C@]2(C)O[C@@]3(O)[C@@H]4CCCN4C(=O)[C@H](Cc4ccccc4)N3C2=O)C=C2c3cccc4[nH]cc(c34)C[C@H]21`, for which the molecule was classed as inactive in assay [1], in assay [2], in assay [4], in assay [5] and in assay [6].
